Screening results as filed in PubChem BioAssay.
SKKanGAS inh: inhibitors of SKKanGAS S. pyogenes growth in kanamycin (SK-promoter or general growth effect). BacTiter-Glo, 6 h. inhibition, % at 7.5 µM. actives 1.3% (n = 300,000);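 active means mean replicate score, as percent of positive control median, at least 50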;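 further: strain carries kanamycin resistance gene driven by streptokinase promoter and grows in 40 µg/ml kanamycin; loss of luminescence reflects streptokinase promoter inhibition or plain growth inhibition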
TIM10 inh: TIM10 yeast growth inhibition. actives 1.4% (n = 330,000). inhibition, % at 10 µM. S. cerevisiae TIM10 strain growth, BacTiter-Glo luminescence, 24 h;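 active means inhibition of 40% or more at the single tested concentration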;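 further: wild-type TIM10 isogenic control strain grown at permissive 25 °C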
tim23-1 inh: tim23-1 yeast growth inhibition | S. cerevisiae tim23-1 growth, BacTiter-Glo luminescence, 24 h | actives 1.3% (n = 330,000) | AID 463212 | inhibition, % at 20 µM;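 active means growth inhibition of the mutant yeast at or above 50%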;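 further: temperature-sensitive mutant grown at 25 °C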
PfHsp90 yeast 2: growth inhibition of yeast expressing Plasmodium Hsp90. S. cerevisiae expressing PfHsp90, BacTiter-Glo ATP, 48 h; yeast lacking PDR1 and PDR3 efflux regulators. inhibition, % at 9.4 µM. actives 0.32% (n = 310,000);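 active means every replicate shows inhibition above about 80%, whatever the replicate mean, limit read from the data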
NALP3 yeast inh: NALP3 inhibition in yeast; actives 0.39% (n = 330,000); AID 2825; Yeast reconstituted NLRP3/ASC/caspase-1, beta-gal luminescence, 24 h; inhibition, % at 10 µM;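 active means inhibition of 50% or more; inactive means inhibition below 50%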
tim10-1 inh: inhibits growth of tim10-1 mutant yeast. S. cerevisiae tim10-1 ts strain growth, BacTiter-Glo, 24 h. inhibition, % at 20 µM. actives 2.2% (n = 330,000). AID 463190;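 active means inhibition of at least 40%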;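 further: mutant grown at 25 °C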
NALP3 confirm: NALP3 inhibition confirmation in yeast; inhibition, % at 10 µM; AID 435006; yeast expressing human NALP3, luminescence; actives 81% (n = 1,300); shares compounds with NALP3 yeast inh; in the data active means inhibition above about 48%
Casp1-ASC yeast: counter-screen for NALP3 inhibitors: yeast caspase-1-ASC; shares compounds with NALP3 yeast inh; yeast expressing Caspase-1-ASC, luminescence counter screen; inhibition, % at 10 µM; actives 66% (n = 1,000); AID 488784
NALP3 retest: yeast NALP3 inhibition, confirmed on retest; shares compounds with NALP3 yeast inh; yeast expressing human NALP3, luminescence read-out; inhibition, % at 10 µM; actives 53% (n = 1,000); AID 488794
tim10-1 conf: confirmation of tim10-1 mutant yeast growth inhibitors; shares compounds with tim10-1 inh; S. cerevisiae tim10-1 ts strain growth, BacTiter-Glo, 24 h; inhibition, % at 20 µM; actives 56% (n = 7,400); AID 463213;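 active means inhibition of yeast growth at or above a set limit in either of two repeat tests at 20 µM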;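 further: tim10-1 mutant grown at permissive 25 °C to find synthetic lethal compounds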
TIM10 conf: TIM10 yeast growth inhibition, confirmed | actives 63% (n = 4,600) | shares compounds with TIM10 inh | inhibition, % at 10 µM | S. cerevisiae tim10 strain growth, BacTiter-Glo luminescence, 24 h;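 active means inhibition of yeast growth at or above a set limit in either of two replicates at 10 µM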; further: this counterscreen used the strain with wild-type TIM10
tim23-1 confirm: tim23-1 yeast growth inhibition, confirmed | actives 83% (n = 4,400) | inhibition, % at 20 µM | shares compounds with tim23-1 inh | S. cerevisiae tim23-1 growth, BacTiter-Glo luminescence, 24 h;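 active means inhibition above about 39% in either of two replicate wells at 20 µM, limit read from the data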;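 further: temperature-sensitive tim23-1 mutant grown at 25 °C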
Of the large screens only hits and unclear results are named; the others gave an inactive call (follow-up assays come after a bar, where shown). Only some compounds are listed: those with a hit (about 4.5% of all), similar ones and a draw of the others. Unless noted, no stated cut-off is given here; in the data, active means inhibition above about 50%; inactive means the rest.

O=C(NC1=NCCS1)C12CC3CC(C1)CC(C(=O)NC1=NCCS1)(C3)C2	none
COc1ccc(Nc2cc(C)c3ccc(O)cc3n2)cc1	tim23-1 inh 51.4, NALP3 yeast inh 75.8 | NALP3 confirm 90.8 | tim23-1 confirm inactive
CN1/C(=C\C(=O)c2cccs2)Sc2ccccc21	TIM10 inh 62.8, tim23-1 inh 59.0, NALP3 yeast inh 62.3 | NALP3 confirm inactive | TIM10 conf 60.3 | tim23-1 confirm 80.3
Cc1cc(Nc2ccccc2)nc2cc(O)ccc12	tim23-1 inh 64.7, NALP3 yeast inh 69.9 | NALP3 confirm 81.6 | Casp1-ASC yeast 91.2 | NALP3 retest 60.0 | tim23-1 confirm inactive
COc1ccc(/C=C/C(=O)c2ccc(Cl)s2)cc1O	TIM10 inh 68.1, tim23-1 inh 68.5, NALP3 yeast inh 54.0, tim10-1 inh 53.0 | NALP3 confirm 70.2 | Casp1-ASC yeast inactive | NALP3 retest inactive | tim10-1 conf 53.9 | TIM10 conf 44.0 | tim23-1 confirm 81.3
COc1ccc(N2CC(C(=O)Nc3nc4ccc(OC)cc4s3)CC2=O)cc1 (stereo not given)	none
CCc1nnc(NC(=O)CSc2nnc(C(C)NC(=O)c3ccccc3F)n2C)s1 (stereo not given)	none
COc1cccc(NC(=O)c2nc(S(C)(=O)=O)ncc2Cl)c1	none
COc1cc(OC)cc(C(=O)NC(C(=O)NNC(=O)CN(C)S(=O)(=O)c2ccc(C)cc2)C(C)C)c1 (stereo not given)	none (no result: SKKanGAS inh, TIM10 inh, tim23-1 inh, NALP3 yeast inh, tim10-1 inh)
O=C1c2ccccc2C(=O)C12OC2c1ccc(Cl)cc1 (stereo not given)	none (no result: PfHsp90 yeast 2) | NALP3 confirm inactive
Oc1ccc(N=Nc2ccc(Br)cc2)c(O)c1	TIM10 inh 47.7, tim23-1 inh 68.4, NALP3 yeast inh 57.9 | NALP3 confirm 73.3 | Casp1-ASC yeast inactive | NALP3 retest inactive | TIM10 conf 63.8 | tim23-1 confirm inactive
COc1ccc(S(=O)(=O)N2CCCCCC2)cc1C(=O)N(CC(C)C)C1CCS(=O)(=O)C1 (stereo not given)	none
CCCCCCCCCCCCCCCC[n+]1ccc(/C=N/O)cc1	TIM10 inh 50.3, tim23-1 inh 50.6, PfHsp90 yeast 2 106.0, NALP3 yeast inh 56.1 (no result: SKKanGAS inh) | NALP3 confirm inactive | TIM10 conf inactive | tim23-1 confirm 49.1
COc1ccc(NC(=O)COc2ccc(N(C)S(=O)(=O)c3ccc(Cl)cc3)cc2)cc1OC	none (no result: PfHsp90 yeast 2)
Nc1nc(-c2ccc(Oc3ccccc3)cc2)cs1	tim23-1 inh 57.1, NALP3 yeast inh 96.8 | NALP3 confirm 57.0 | Casp1-ASC yeast 98.8 | NALP3 retest 99.4 | tim23-1 confirm 48.2
O=C(NCCCN1CCCC1=O)c1ccccc1OCc1ccc(Cl)cc1Cl	none (no result: SKKanGAS inh)
COc1ccc(-c2cc(C3CC3)nc(N)c2C#N)cc1	none
CCn1c(SC/C=C/c2ccccc2)nnc1-c1cccs1	none (no result: PfHsp90 yeast 2)
O=C(Nc1cccc(S(=O)(=O)N2CCCCCC2)c1)c1ccc(Cl)nc1	none (no result: SKKanGAS inh, PfHsp90 yeast 2)
CCCCOc1ccc(-c2csc(N)n2)cc1[N+](=O)[O-]	TIM10 inh 42.7, tim23-1 inh 53.2, NALP3 yeast inh 57.0 | NALP3 confirm inactive | TIM10 conf inactive | tim23-1 confirm 62.7
CCCCCCCCCCCCCCCC[n+]1cccc2ccccc21	TIM10 inh 89.2, tim23-1 inh 96.3, PfHsp90 yeast 2 106.1, NALP3 yeast inh 73.0, tim10-1 inh 97.6 (no result: SKKanGAS inh) | NALP3 confirm inactive | tim10-1 conf 97.9 | TIM10 conf inactive | tim23-1 confirm 97.3
COc1ccc(OC)c(CCNC(=O)Cn2cccc2C(=O)c2ccccc2)c1	none
COc1ccc(S(=O)(=O)Nc2nc3ccccc3nc2Nc2cccc(C(=O)O)c2)cc1	none
O=S(=O)(c1cccc(C(F)(F)F)c1)N1CCN(C(=S)NCc2ccco2)CC1	none
